From ChEMBL document CHEMBL3988442, “University of Dundee, Small-Polar-MMV Screening Library” (2021) come the findings set out here.

What all share (design): scale not given: direction of the effect not stated beside the values
In assay [1] the target is Protein translocase subunit SecA (Escherichia coli (strain K12)) (UniProt P10408). As to the kind of experiment: Assay to Identify E. coli SecA ATPase Inhibitors. Particulars: 30 µM. The class given is functional.
For assay [2], the target named is T1, Ubiquitin-activating enzyme e1, putative (Leishmania donovani (strain BPK282A1)) (UniProt E9BSI1).
T1 sequence (whole entry): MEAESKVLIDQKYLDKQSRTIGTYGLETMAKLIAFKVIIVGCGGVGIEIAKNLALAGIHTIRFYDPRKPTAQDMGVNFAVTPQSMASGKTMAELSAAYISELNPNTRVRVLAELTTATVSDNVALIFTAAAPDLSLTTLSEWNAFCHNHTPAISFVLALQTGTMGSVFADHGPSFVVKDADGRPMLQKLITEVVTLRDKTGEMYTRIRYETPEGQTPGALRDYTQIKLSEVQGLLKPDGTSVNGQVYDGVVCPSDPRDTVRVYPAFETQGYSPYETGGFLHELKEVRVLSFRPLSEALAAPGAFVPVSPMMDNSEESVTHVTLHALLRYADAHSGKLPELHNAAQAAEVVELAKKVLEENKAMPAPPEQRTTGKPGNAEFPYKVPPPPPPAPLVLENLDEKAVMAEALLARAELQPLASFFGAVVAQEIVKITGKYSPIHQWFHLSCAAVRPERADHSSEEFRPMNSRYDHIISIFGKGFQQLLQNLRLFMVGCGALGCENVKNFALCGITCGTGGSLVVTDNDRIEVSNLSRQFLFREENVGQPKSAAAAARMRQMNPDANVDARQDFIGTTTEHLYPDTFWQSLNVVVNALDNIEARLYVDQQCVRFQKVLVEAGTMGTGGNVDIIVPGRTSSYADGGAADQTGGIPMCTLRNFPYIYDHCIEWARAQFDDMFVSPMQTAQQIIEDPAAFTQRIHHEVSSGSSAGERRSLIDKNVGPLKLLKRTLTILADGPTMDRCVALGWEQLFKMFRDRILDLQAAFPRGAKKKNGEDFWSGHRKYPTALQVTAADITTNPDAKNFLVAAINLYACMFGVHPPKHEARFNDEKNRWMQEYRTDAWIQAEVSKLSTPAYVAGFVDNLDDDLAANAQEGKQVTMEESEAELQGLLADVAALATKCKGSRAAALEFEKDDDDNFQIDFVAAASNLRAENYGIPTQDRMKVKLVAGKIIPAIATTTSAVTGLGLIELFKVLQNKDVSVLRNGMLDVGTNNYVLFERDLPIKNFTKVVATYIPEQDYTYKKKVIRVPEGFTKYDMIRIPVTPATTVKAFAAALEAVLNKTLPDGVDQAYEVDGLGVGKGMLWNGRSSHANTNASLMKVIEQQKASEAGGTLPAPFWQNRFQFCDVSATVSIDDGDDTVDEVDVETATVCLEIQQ
The assay is described as follows: Leishmania donovani Ubiquitin Activating Enzyme (LdE1). The class given is functional. The following applies: 30 µM.

Assay [3] deals with AMP-activated protein kinase, AMPK (Homo sapiens) (UniProt P54646+O43741+P54619+Q9UGJ0+Q9Y478+Q13131+Q9UGI9). As to the kind of experiment: AMP-dependent Kinase enzyme assay. An in vitro enzyme assay that detects ADP turnover that is directly proportional to AMPK activity. This uses naive AMPK that is activated during the assay with MK-8722. Particulars: 30 µM. The class given is functional.

The target of assay [4] is Sialic acid-binding Ig-like lectin 9 (Homo sapiens) (UniProt Q9Y336). The assay is described as follows: Hs-Siglec9 ALPHAscreen SOP 20170721. Particulars: 10 µM.
For the next assay, the system named is Trypanosoma cruzi. As to the kind of experiment: Trypanosoma cruzi phosphomannomutase and mannose-1-phosphate guanylyltransferase assay. The class given is functional. The following applies: 10 µM.
Assay [5] concerns the target T2, Arginase-2, mitochondrial (Homo sapiens) (UniProt P78540).
T2 sequence (whole entry): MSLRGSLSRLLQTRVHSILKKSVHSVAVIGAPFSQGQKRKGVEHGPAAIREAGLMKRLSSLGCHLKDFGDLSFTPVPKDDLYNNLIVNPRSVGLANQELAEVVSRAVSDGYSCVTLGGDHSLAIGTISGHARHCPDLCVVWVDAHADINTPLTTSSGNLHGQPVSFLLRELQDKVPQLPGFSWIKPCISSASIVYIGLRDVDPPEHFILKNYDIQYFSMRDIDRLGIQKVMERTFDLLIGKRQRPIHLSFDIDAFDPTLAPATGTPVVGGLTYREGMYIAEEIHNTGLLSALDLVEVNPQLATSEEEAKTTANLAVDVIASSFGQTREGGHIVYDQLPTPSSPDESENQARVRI
The assay is described as follows: in vitro enzyme assay to detect the production of urea directly proportional to the activity of Arginase II. Note: in the data most compounds retested in dose-response had high values. The format is functional. Particulars: 33.3 µM.

Assay [6] concerns the target T3, Proteasome subunit beta (Trypanosoma cruzi) (UniProt O96673).
T3 sequence (whole entry): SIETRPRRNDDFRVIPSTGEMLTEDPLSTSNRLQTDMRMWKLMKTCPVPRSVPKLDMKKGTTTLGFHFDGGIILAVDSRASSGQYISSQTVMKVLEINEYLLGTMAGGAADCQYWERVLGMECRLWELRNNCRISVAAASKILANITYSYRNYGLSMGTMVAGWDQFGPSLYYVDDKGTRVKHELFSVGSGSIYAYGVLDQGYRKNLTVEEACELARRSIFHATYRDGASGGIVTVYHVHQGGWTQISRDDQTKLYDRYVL
As to the kind of experiment: Trypanosoma cruzi proteasome chymotrypsin-like activity (TcProtChymo) assay. Note: in the data most compounds retested in dose-response had high values. The class given is functional. Particulars: 9.37 µM.

The species named for another assay is Homo sapiens. As to the kind of experiment: To identify inhibition of the IFN signalling (Jak-Stat) pathway via expression of an eGFP reporter gene under the control of an IFN-stimulated response element (ISRE) containing MxA promoter. The class given is functional. Particulars: 30 µM. For orientation: In a reporter assay the amount or activity of a reporter protein is the signal.

Assay [7] addresses T4, Tyrosyl-tRNA synthetase, putative (Trypanosoma cruzi (strain CL Brener)) (UniProt Q4DSP6).
T4 sequence (whole entry): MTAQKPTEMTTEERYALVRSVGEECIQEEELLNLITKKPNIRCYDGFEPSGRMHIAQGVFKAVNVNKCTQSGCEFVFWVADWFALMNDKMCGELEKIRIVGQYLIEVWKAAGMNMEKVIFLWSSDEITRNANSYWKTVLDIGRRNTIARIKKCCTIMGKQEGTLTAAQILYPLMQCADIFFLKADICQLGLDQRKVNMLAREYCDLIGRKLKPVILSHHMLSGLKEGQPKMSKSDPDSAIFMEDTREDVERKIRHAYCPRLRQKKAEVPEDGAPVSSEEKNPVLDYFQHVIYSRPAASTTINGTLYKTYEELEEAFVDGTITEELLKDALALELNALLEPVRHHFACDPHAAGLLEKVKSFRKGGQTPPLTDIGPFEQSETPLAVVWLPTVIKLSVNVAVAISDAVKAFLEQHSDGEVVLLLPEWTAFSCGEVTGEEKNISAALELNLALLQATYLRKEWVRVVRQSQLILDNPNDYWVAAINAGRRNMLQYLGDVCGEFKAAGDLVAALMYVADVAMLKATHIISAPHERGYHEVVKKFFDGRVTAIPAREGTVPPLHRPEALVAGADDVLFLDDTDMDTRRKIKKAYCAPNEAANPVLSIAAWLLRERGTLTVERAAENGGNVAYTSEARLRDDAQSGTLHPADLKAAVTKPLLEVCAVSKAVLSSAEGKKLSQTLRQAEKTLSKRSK
The assay is described as follows: Trypanosoma cruzi tyrosyl tRNA synthetase (TcYRS) _High Tyrosine SOP. Note: in the data most compounds retested in dose-response had high values. The following applies: 30 µM. The class given is functional.

In assay [8] the target is T4, Tyrosyl-tRNA synthetase, putative (Trypanosoma cruzi (strain CL Brener)). The assay is described as follows: Trypanosoma cruzi tyrosyl tRNA synthetase (TcYRS) SOP. The class given is functional. Particulars: 30 µM.
Assay [9] concerns the target Chromo domain-containing protein 1 (Saccharomyces cerevisiae (strain ATCC 204508 / S288c) (Baker's yeast)) (UniProt P32657). As to the kind of experiment: ScCHD-1 Enzyme Inhibition Assay. Note: in the data most compounds retested in dose-response had high values. The format is functional. The following applies: 30 µM.

SMILES strings stand for the structures. For some of these results: Potency and affinity values are given separately.

Sialic acid-binding Ig-like lectin 9 (Homo sapiens), sequence (Q9Y336 whole entry): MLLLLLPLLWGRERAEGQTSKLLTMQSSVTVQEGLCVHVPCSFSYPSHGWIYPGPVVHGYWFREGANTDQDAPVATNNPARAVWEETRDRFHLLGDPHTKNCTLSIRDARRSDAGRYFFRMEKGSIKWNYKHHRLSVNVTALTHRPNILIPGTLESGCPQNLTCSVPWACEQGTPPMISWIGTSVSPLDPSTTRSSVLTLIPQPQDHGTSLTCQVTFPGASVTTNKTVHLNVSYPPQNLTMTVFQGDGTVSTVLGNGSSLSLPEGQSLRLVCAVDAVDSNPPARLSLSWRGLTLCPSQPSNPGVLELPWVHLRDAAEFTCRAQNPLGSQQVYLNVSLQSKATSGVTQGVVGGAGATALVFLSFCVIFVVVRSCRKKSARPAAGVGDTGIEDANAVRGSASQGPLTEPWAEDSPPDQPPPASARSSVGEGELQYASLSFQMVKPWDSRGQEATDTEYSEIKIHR
Protein translocase subunit SecA (Escherichia coli (strain K12)), sequence (P10408 whole entry): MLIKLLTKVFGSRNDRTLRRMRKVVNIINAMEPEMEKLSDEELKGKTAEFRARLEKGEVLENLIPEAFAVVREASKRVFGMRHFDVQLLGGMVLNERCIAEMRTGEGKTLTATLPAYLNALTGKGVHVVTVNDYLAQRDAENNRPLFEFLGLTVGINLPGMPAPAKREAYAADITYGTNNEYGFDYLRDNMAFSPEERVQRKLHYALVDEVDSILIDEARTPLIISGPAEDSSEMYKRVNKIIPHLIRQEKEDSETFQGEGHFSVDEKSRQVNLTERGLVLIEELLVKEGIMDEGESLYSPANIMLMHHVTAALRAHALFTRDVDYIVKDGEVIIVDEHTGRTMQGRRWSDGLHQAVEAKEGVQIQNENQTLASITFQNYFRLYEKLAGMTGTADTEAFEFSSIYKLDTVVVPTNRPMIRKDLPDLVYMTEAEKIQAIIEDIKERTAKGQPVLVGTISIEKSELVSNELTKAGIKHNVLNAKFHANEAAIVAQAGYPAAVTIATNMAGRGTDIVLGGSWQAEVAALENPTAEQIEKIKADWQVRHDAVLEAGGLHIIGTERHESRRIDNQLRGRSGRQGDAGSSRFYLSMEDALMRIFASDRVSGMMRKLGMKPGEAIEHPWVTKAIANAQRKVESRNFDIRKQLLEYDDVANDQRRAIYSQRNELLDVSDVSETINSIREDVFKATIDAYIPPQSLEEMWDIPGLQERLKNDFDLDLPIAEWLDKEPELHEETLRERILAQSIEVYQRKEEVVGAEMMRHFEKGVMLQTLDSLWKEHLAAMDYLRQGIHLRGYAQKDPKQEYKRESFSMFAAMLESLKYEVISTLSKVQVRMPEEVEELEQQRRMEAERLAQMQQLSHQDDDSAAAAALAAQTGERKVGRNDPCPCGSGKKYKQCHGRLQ
Chromo domain-containing protein 1 (Saccharomyces cerevisiae (strain ATCC 204508 / S288c) (Baker's yeast)), sequence (P32657 whole entry, the tested form may be a part): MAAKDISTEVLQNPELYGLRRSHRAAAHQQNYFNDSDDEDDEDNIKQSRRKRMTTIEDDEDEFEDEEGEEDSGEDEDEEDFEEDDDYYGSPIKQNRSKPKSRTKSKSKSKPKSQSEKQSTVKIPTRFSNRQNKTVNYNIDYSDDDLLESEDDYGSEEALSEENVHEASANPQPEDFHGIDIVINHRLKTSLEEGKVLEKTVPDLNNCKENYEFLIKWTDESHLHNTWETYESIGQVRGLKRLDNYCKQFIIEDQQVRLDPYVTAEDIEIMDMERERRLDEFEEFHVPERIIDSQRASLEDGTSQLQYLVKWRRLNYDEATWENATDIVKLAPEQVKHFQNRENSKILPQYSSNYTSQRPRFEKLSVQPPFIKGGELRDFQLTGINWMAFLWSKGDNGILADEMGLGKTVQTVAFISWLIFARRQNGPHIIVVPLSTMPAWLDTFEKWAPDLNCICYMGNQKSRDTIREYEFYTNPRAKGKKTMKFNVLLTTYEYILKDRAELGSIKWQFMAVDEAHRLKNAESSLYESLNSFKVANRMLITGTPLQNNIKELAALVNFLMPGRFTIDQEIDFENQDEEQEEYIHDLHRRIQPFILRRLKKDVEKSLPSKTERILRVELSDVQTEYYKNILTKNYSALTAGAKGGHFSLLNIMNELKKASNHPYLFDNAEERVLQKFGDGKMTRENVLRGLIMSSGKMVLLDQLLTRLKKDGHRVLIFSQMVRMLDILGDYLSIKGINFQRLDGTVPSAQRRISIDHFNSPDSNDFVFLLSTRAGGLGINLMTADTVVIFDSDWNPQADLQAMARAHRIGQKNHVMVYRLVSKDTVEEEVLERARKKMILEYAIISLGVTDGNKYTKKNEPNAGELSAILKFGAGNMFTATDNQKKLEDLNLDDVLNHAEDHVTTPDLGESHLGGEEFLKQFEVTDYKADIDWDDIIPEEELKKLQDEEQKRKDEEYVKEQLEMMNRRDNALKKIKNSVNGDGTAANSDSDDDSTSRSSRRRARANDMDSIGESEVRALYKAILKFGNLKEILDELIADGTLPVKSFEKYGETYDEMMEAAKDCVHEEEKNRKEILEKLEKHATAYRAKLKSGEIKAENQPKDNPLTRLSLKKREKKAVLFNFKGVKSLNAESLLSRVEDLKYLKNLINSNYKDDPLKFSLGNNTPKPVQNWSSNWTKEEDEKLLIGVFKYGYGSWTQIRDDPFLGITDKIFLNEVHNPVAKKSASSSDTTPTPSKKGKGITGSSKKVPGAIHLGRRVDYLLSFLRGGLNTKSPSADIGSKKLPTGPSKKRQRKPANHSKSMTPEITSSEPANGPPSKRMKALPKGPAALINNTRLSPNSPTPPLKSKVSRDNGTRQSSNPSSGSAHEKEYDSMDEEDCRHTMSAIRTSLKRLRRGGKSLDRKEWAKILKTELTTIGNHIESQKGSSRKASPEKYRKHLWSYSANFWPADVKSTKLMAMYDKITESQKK

Turning to `CCOc1ccc(CC(=O)N2CCN(c3nccn3C)CC2)cc1`, the Percent Effect in assay [1] is -0.699%; in [2] it was 13%; in assay [3] it was 1.57%; in assay [4], 3.44%; in the assay with Trypanosoma cruzi, -5.62%; in assay [5], -7.1%. Besides, the Percent Effect in assay [6] was 18.6%; in the assay listed under Homo sapiens, 9.26%; in [7] it was 4.23%; in assay [8], 14.1%; in [9], -6.41%.

As to `COc1cc2cc(C(=O)O)n(C)c2c(OC)c1OC`, the Percent Effect in [1] was 2.1%; in [2], -9.33%; in [3], 13.7%; in assay [4] it was 8.78%; with Trypanosoma cruzi it was -4.71%; in [5] it was -5.46%. The Percent Effect is 13.9% in assay [6]; 1.84% in the assay filed under Homo sapiens; -3.17% in assay [7]; -5.13% in assay [8]; -10% in assay [9].

Take `O=C(Cc1c[nH]c2ccccc12)N1CCN(C(=O)c2ccoc2)CC1`: the Percent Effect in assay [1] was -2.06%; in [2], 13.2%; in [3], 1.95%; in assay [4] it was -3.58%; in the assay on Trypanosoma cruzi, 0.487%; in [5], 14.2%. The Percent Effect in assay [6] was 12.9%; in the assay listed under Homo sapiens, 21.1%; in [7], 7.45%; in [8] it was 18.2%; in [9], -2.68%.

On to `O=C(c1ccccn1)N1C[C@@H]2CC[C@H](C1)N(C(=O)CCc1ccsc1)C2`, for which the Percent Effect was -0.66% in assay [1]; 7.79% in assay [2]; 1.47% in assay [3]; 8.15% in assay [4]; -4.82% in the assay on Trypanosoma cruzi; -5.52% in assay [5]. Also, the Percent Effect in [6] was 13.3%; in the assay filed under Homo sapiens it was 5.27%; in assay [7] it was 7.53%; in [8], 13.6%; in assay [9] it was -2.49%.

Consider `COCCOc1ccc(NC(=O)N2CCCC2c2cc(C)no2)cn1` (stereo unspecified), for which the Percent Effect in [1] is -4.97%; in assay [2] it was 0%; in assay [3], 0.449%; in assay [4], 5.01%; with Trypanosoma cruzi, -0.686%; in assay [5], -1.05%. Further, the Percent Effect was 5.74% in [6]; 9.34% in the assay listed under Homo sapiens; 5.71% in [7]; 2.35% in assay [8]; -14.1% in assay [9].

`O=C1CC2(CCN(c3nncs3)C2)CN1c1ccccc1` (stereo unspecified): the Percent Effect in assay [1] is -2.98%; in assay [2], 5.41%; in [3], -3.44%; in [4], 2.02%; in the assay with Trypanosoma cruzi it was -5.66%; in assay [5] it was 4.58%. Also, the Percent Effect is 12.4% in assay [6]; -3.33% in the assay filed under Homo sapiens; 4.95% in assay [7]; 11% in assay [8]; 0.436% in assay [9].

With `Cc1cccc(CN(C)Cc2nc3c(cnn3C)c(=O)[nH]2)c1`, the Percent Effect in assay [1] was -3.57%; in [2], 21.1%; in [3], -0.412%; in [4], -12.2%; in the assay with Trypanosoma cruzi it was -5.51%; in [5], -5.04%. Further, the Percent Effect in assay [6] is 3.3%; in the assay filed under Homo sapiens it was -2.73%; in [7], 8.37%; in assay [8] it was 23.5%; in [9], -7.57%.

Take `COCC(=O)N(C)Cc1cccc(Cl)c1`: the Percent Effect in assay [1] is -4%; in [2], 10.5%; in assay [3], -1.75%; in assay [4], -3.18%; in the assay with Trypanosoma cruzi, 4.19%; in [5], 0%. Besides, the Percent Effect in [6] is 2.78%; in the assay filed under Homo sapiens, 4.21%; in assay [7], 1.06%; in assay [8], 13%; in assay [9] it was -4.61%.

On to `CN1CC(=O)N(c2cccnc2)CC12CCN(C(=O)c1cccnc1)C2` (stereo unspecified), for which the Percent Effect in [1] was 1.61%; in [2], 10.7%; in assay [3], 11%; in [4], -7.78%; with Trypanosoma cruzi, -3.09%; in [5], -53.9%. Moreover, the Percent Effect in assay [6] is 14.5%; in the assay filed under Homo sapiens, 2.71%; in assay [7], 6.25%; in assay [8] it was 10%; in assay [9], -5.77%.

Regarding `CCN1CC(C(=O)N(C)Cc2ccon2)CC1=O` (stereo unspecified), the Percent Effect was -8.65% in assay [1]; 0% in assay [2]; -1.95% in assay [3]; -7.7% in assay [4]; -2.44% in the assay with Trypanosoma cruzi; -2.73% in assay [5]. Besides, the Percent Effect in assay [6] is 7.47%; in the assay listed under Homo sapiens it was 13.7%; in assay [7] it was -1.07%; in assay [8], -1.24%; in [9], -3.83%.

For `CCCS(=O)(=O)N1C[C@H]2OC(=O)N(CCc3cccc(Cl)c3)[C@H]2C1`, the Percent Effect is -5.06% in [1]; 2.67% in [2]; -2.35% in [3]; -2.36% in assay [4]; -3.21% in the assay with Trypanosoma cruzi; -2.08% in [5]. Further, the Percent Effect in [6] was 5.93%; in the assay filed under Homo sapiens it was 16.4%; in assay [7], -0.546%; in assay [8] it was 3.7%; in assay [9] it was -2.16%.
